From PubChem BioAssay
USP28 inh = human USP28 deubiquitinase inhibition. inhibition, % at 25 µM. Q96RU2. purified USP28, Ub-rhodamine cleavage fluorescence, 30 min. actives 3% (n = 47,000)
USP8 block = human USP8 deubiquitinase inhibition. P40818. purified USP8, Ub-rhodamine cleavage fluorescence, 30 min. inhibition, % at 20 µM. actives 4.2% (n = 47,000)
USP17 inh = inhibitors of human USP17 deubiquitinase; A8MUK1; purified USP17, Ub-rhodamine cleavage fluorescence, 3 h; inhibition, % at 50 µM; actives 6.5% (n = 47,000); AID 1645855
Target sequence (A8MUK1 whole entry, looked up): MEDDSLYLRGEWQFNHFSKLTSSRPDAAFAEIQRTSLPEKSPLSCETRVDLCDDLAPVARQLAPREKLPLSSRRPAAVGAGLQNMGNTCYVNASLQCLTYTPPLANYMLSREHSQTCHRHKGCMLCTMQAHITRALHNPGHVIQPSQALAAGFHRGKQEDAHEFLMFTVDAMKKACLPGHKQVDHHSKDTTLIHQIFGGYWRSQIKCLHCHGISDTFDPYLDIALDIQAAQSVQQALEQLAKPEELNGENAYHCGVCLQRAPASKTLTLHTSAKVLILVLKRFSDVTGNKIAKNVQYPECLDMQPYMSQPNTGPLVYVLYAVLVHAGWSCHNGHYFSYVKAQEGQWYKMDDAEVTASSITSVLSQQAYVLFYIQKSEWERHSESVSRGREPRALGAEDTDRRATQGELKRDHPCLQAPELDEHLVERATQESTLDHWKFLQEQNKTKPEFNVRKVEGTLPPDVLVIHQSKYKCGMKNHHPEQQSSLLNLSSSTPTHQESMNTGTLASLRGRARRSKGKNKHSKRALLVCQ
USP30 block = blocks human USP30 ubiquitin-rhodamine cleavage. purified USP30, Ub-rhodamine cleavage fluorescence. inhibition, % at 25 µM. actives 5.3% (n = 47,000)
A number is an active result. The list is not random: actives were taken first. Their share in the collection is about 13%. No stated cut-off is given here; in the data, active means inhibition above about 30%; inactive means the rest.

Results for O=C(Cn1cnc2sc(-c3ccccc3)cc2c1=O)N(Cc1ccccc1F)C1CC1 ?
USP28 inh: 31; USP8 block: inactive; USP17 inh: 34; USP30 block: 35

Results for CCOc1ccc(S(=O)(=O)n2cc3c(=O)n(C)c(=O)n(C)c3n2)cc1 ?
USP28 inh: inactive; USP8 block: inactive; USP17 inh: 33; USP30 block: inactive

How did CCCCN(CC(=O)NCc1ccc2c(c1)OCO2)S(=O)(=O)c1ccc(Cl)cc1 do in these assays?
USP28 inh: inactive; USP8 block: inactive; USP17 inh: inactive; USP30 block: inactive

What do the screens show for `O=c1cc(-c2ccccc2)nc2n1CCN2CCCN1CCOCC1`?
USP28 inh: inactive; USP8 block: inactive; USP17 inh: inactive; USP30 block: inactive

How did COc1cccc(CC(=O)N[C@@H](C)c2nc3cc(-c4ccc(F)cc4)ncn3n2)c1 do in these assays?
USP28 inh: inactive; USP8 block: inactive; USP17 inh: inactive; USP30 block: inactive

Results for COc1cccc(C(=O)N2CCC3(CC2)N=C(c2ccccc2)NO3)c1 ?
USP28 inh: inactive; USP8 block: inactive; USP17 inh: inactive; USP30 block: inactive

What do the screens show for `O[C@H]1[C@H](O)[C@H](Oc2ccccc2)CC[C@H]1NCc1cccnc1`?
USP28 inh: inactive; USP8 block: inactive; USP17 inh: inactive; USP30 block: inactive

What do the screens show for `CC(=O)Nc1ccc(S(=O)(=O)Nc2cncc(C(=O)NCc3ccc4c(c3)OCO4)c2)cc1`?
USP28 inh: inactive; USP8 block: inactive; USP30 block: inactive

How did Cc1cccc(-n2ccc(=O)c(-c3nc(-c4ccc(Cl)c(F)c4)no3)n2)c1 do in these assays?
USP28 inh: inactive; USP8 block: inactive; USP17 inh: inactive; USP30 block: 39

Results for CN(C)c1ccc(NC(=O)CSc2nnc(-c3ccc(S(=O)(=O)N4CCOCC4)cc3)n2C)cc1 ?
USP28 inh: inactive; USP8 block: inactive; USP17 inh: inactive; USP30 block: 45

How did CCc1ccc(-n2ccc(=O)c(-c3nc(-c4cccc(F)c4)no3)n2)cc1 do in these assays?
USP28 inh: inactive; USP8 block: 34; USP30 block: inactive

How did CCCCC(C(=O)O)C(C)C(=O)O (configuration not stated) do in these assays?
USP28 inh: inactive; USP8 block: inactive; USP17 inh: inactive; USP30 block: inactive

What do the screens show for `COc1ccccc1-c1noc(-c2nn(-c3ccc(C)cc3)ccc2=O)n1`?
USP28 inh: inactive; USP8 block: inactive; USP17 inh: inactive; USP30 block: inactive

Results for FC(F)(F)c1ccnc(Nc2nccc(C3CN(Cc4ncc[nH]4)C3)n2)c1 ?
USP28 inh: inactive; USP8 block: inactive; USP17 inh: inactive; USP30 block: inactive

How did c1csc(-c2nc(Nc3ccc4c(c3)CCC4)c3ccccc3n2)c1 do in these assays?
USP28 inh: inactive; USP8 block: 57; USP17 inh: 71; USP30 block: inactive

How did CCCCC(C)/C=C(C)/C=C(\C)C(N)=O (configuration not stated) do in these assays?
USP28 inh: inactive; USP8 block: inactive; USP17 inh: inactive; USP30 block: 32

How did CC(C)c1cc(NCc2ccccc2F)n2nc(-c3cccnc3)nc2n1 do in these assays?
USP28 inh: inactive; USP8 block: inactive; USP17 inh: inactive; USP30 block: inactive

What do the screens show for `COc1ccc(NC(=O)C2C3C=CC4(O3)C2C(=O)N(CCc2ccccc2)C4C(=O)NC2CCCCC2)cc1` (configuration not stated)?
USP28 inh: inactive; USP8 block: inactive; USP17 inh: 34.6; USP30 block: 55.7

How did O=C(NCc1csc2ccccc12)c1ccc(Cl)cc1 do in these assays?
USP28 inh: inactive; USP8 block: inactive; USP17 inh: inactive; USP30 block: 45

What do the screens show for `Cc1noc(-c2cc(=O)n(CC(=O)Nc3ccccc3C)c3ccccc23)n1`?
USP28 inh: inactive; USP8 block: inactive; USP17 inh: 45; USP30 block: inactive

Results for COc1ccc2nc(NC(=O)C(CC(C)C)NS(=O)(=O)c3ccc4c(c3)CCN4C(C)=O)sc2c1 (configuration not stated) ?
USP28 inh: inactive; USP8 block: inactive; USP17 inh: 74; USP30 block: inactive

What do the screens show for `Cc1ccc(S(=O)(=O)C2(C(=O)Nc3ccc(Br)cc3)CC2)cc1`?
USP28 inh: inactive; USP8 block: inactive; USP17 inh: inactive; USP30 block: inactive

What do the screens show for `Cc1ccccc1NC(=O)CCc1nc(CSc2nnc(-c3ccncc3)o2)no1`?
USP28 inh: inactive; USP8 block: inactive; USP17 inh: inactive; USP30 block: inactive
